Reference: PubChem BioAssay AID778 (Sanford-Burnham Center for Chemical Genomics, 2007)
In all, about 96,000 compounds went through this assay and about 20,000 (21%) were called active. The list is a sample of the results. Values without a mark were called inactive.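 The calls were made as follows: active = CYP2C19 inhibition above a set limit at 5 µM in the primary screen (cut at about 50% in these data); inactive = the rest.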

The compounds below were run against Cytochrome P450 2C19 (Homo sapiens) (UniProt P33261) (assay: blockers of cytochrome P450 2C19 activity – biochemical, luminescence, ADME assay, primary screen (AID 778;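 also: plate controls were negative control wells for no effect and 2.5 mM tranylcypromine positive control for full effect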)). Conditions: CYP2C19 Supersomes, luciferin-H EGE luminescence, 30 min; at 5 µM; hits give high values.
Cytochrome P450 2C19 (Homo sapiens), sequence (P33261 whole entry, looked up): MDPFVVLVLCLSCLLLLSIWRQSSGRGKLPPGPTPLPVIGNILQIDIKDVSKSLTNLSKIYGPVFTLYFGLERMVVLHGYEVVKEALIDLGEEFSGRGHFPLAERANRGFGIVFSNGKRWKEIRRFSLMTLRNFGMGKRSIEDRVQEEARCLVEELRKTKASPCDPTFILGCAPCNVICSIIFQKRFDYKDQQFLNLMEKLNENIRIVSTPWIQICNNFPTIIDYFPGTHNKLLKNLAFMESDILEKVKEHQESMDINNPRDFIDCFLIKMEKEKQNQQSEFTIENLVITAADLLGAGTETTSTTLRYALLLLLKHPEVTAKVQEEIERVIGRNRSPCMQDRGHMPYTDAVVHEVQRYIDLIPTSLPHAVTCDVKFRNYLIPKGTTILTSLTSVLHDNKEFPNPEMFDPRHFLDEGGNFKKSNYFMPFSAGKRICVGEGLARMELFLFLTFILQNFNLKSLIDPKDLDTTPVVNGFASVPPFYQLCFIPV

SMILES | inhibition
O=C(Nc1ccc(-c2nnc(-c3ccccc3)o2)cc1)C1CCCO1 (stereo not drawn) | 17.1%
CCOc1ccccc1C1CC(c2ccc(Cl)cc2)Nc2nc(N)nn21 (stereo not drawn) | 90.2% (active)
O=C(Nc1ccccc1)c1ccccc1NC(=O)C(F)(F)F | 33.4%
CC(=O)Nc1ccc(NC(=O)CSCc2cnn(-c3ccccc3)c2-n2cccc2)cc1 | 92.4% (active)
CN(C)c1ccc(CNC2C3CC4CC(C3)CC2C4)cc1 (stereo not drawn) | 75.5% (active)
O=c1c2ccccc2nc2n1C1(CCCCC1)Cc1ccccc1-2 | 74.3% (active)
Cn1c(=O)c2c(nc(NCCc3ccccc3)n2Cc2ccccc2)n(C)c1=O | 8.9%
CCOc1ccc(NS(=O)(=O)c2ccc(OCC(=O)NCCCOC)cc2)cc1 | 2.3%
O=C(Nc1ccc2sc3ccccc3c(=O)c2c1)c1ccccc1Cl | 14.5%
COc1ccc(C2=Nc3cc(C)ccc3OC2)cc1 | 13%
CN1C(=O)c2ccccc2C(C(=O)NCCCN2CCCC2)C1c1c[nH]c2ccccc12 (stereo not drawn) | -6.7%
CC(C)(C)Cc1nnc(NC(=O)c2cc(-c3ccccc3)nc3ccccc23)s1 | 11.9%
CCOC(=O)c1c(NC(C)=O)sc2c(O)c(Br)ccc12 | 3.8%
O=C1N=C2SCCN2/C1=C\c1c(Cl)cccc1Cl | 11.1%
CCOc1ccc(NC(=O)N2CCN(CC)CC2)cc1 | -6.1%
CCOC(=O)c1sc(/N=C/Nc2nc(C)c(C(=O)OCC)s2)nc1C | 7.2%
O=Cc1c(N2CCN(c3cccc(Cl)c3)CC2)nc2ccccn2c1=O | 99.4% (active)
CC(C(=O)Nc1ccc(F)c(F)c1F)N1CCCCCC1 (stereo not drawn) | 64.6% (active)
COCCNS(=O)(=O)c1cc(Br)ccc1OC | 66.9% (active)
O=C(O)CN(Cc1ccco1)S(=O)(=O)c1ccccc1 | -12.5%
COC(=O)c1cc(OC)c(OC)cc1NC(=O)CSc1ccc(C)cc1 | 29.5%
O=C(COc1ccccc1)NCc1ccc2c(c1)OCO2 | 69.2% (active)
COc1ccc(S(=O)(=O)N(CCCN2CCCC2=O)Cc2cc3c(C)ccc(C)c3[nH]c2=O)cc1 | 38.4%
Cc1c(C=O)c2ccccn2c1C(=O)c1ccncc1 | 85.8% (active)
COc1ccc(S(=O)(=O)Nc2ccc3oc(C)c(C(C)=O)c3c2)cc1 | 67.4% (active)

SMILES | inhibition
CN=C1S/C(=C\c2ccc(Sc3ccc(Cl)cc3)o2)C(=O)N1C | 7.4%
O=C(Nc1ccccc1)N(Cc1cccnc1)Cc1ccco1 | 76.4% (active)
COc1cccc(N(CC(=O)N2CCc3ccccc3C2)S(C)(=O)=O)c1 | 31.3%
CCOc1ccc2[nH]c(=O)c(C(c3nnnn3CCOC)N3CCOCC3)cc2c1 (stereo not drawn) | 11.5%
CCOC(=O)c1nn(-c2cccc(C)c2)cc1C(=O)c1ccccc1 | 75.3% (active)
CN1C(=O)C(CC(N)=O)N(NC(=O)c2ccc(Cl)cc2)C1=S (stereo not drawn) | -7.8%
CC1(C)Cc2c(sc3nc(SCC(=O)NCc4ccccc4)n(-c4ccccc4)c(=O)c23)CS1 | 1.8%
CC(Sc1nncn1C)C(=O)Nc1ccccc1-c1ccccc1 (stereo not drawn) | 9.5%
O=C(CCN1C(=O)C2C3C=CC(C3)C2C1=O)Nc1ccccc1F (stereo not drawn) | 56.5% (active)
Cc1cc(Cl)c(S(=O)(=O)Nc2ccc3c(c2)OCCO3)cc1OCC(N)=O | 15.3%
O=P(O)(CN1CCCCC1)CN1CCCCC1 | -0.9%
O=C(CN1C(=O)CSc2ncccc21)N1CCOCC1 | 13%
O=C(O)CCC(=O)NCc1ccc(C(=O)O)cc1 | 3.2%
O=C1CCCC2=C1C(c1cccs1)n1nc(SCc3ccccc3)nc1N2 (stereo not drawn) | -10.3%
Cc1nc(CNS(=O)(=O)c2cccnc2)cs1 | 19.3%
COc1ccc(NC(=O)Nc2ccc3nc(C)c(C)nc3c2)cc1 | 3.2%
COc1cc(=O)[nH]c(=O)n1C(=O)Cc1ccccc1 | 5.6%
O=C(/C=C\NCC(=O)c1ccccc1)c1ccccc1 | 46.4%
CCCOc1ccccc1-c1nc(SCCC(=O)O)n[nH]1 | -4.6%
CSc1nc2ccccc2cc1/C=C(\C#N)c1ccc(Cl)cc1Cl | 12.7%
O=C1NC(c2ccncc2)Nc2sc3c(c21)CCCC3 (stereo not drawn) | 82.8% (active)
CC(CCO)Nc1nc2c([nH]1)c(=O)n(C)c(=O)n2C (stereo not drawn) | 0.9%
COc1ccc2[nH]cc(/C=C(/C#N)S(=O)(=O)c3ccccc3)c2c1 | 99.8% (active)
COC(=O)Nc1ccc(S(=O)(=O)N(C)CC(F)(F)C(F)F)cc1 | 58.8% (active)
CC(C)OC(=O)CN1C(=O)c2ccccc2C1=O | 24%

SMILES | inhibition
O=C(Nc1cccnc1)c1noc2c1CCCCC2 | 64.2% (active)
CCC1(C)N(O)C(C)(C)C(c2ccc(OC)cc2)=[N+]1[O-] (stereo not drawn) | -7.3%
CSc1nc2ccc(S(=O)(=O)N3CCc4ccccc43)cc2s1 | 47.8%
COc1ccc(C(=O)CSc2nnc(COc3ccccc3)n2Cc2ccco2)cc1 | 35%
O=C(Cn1cnc2c(cnn2-c2ccccc2)c1=O)NCc1ccccc1 | -10.8%
Cc1ccc(-n2c(=O)cc(N3CCN(Cc4ccccc4)CC3)[nH]c2=O)cc1 | 1.5%
COc1ccc(-c2cc3nc(C)c(CCC(=O)NC(C)CCc4ccco4)c(C)n3n2)c(OC)c1 (stereo not drawn) | 30.5%
O=C(NCCCNCc1ccccc1)c1ccc(/C=N/O)nc1 | -13.4%
Cc1ccc2nc(/C(C#N)=C\c3ccc(OC(=O)c4cccs4)cc3)[nH]c2c1 | 50.9% (active)
Cn1c(SCC(=O)C(C)(C)C)nnc1-c1ccccn1 | 33.5%
O=C(NCCc1ccccn1)c1cc(C(=O)C2CCCCC2)c[nH]1 | -1.5%
CCCCCCNC(=O)CSc1nccn1Cc1ccccc1 | 37.7%
CC(=O)Nc1ccccc1OC(=O)N1CCOCC1 | 0.3%
COc1ccc(NC(=O)Cn2c(-c3ccc(OC)cc3)cn(-c3ccc(C)cc3)c2=O)cc1 | -4.3%
O=C(Nc1ccccc1Cl)O/N=C(/c1ccccc1)c1ccccn1 | 21.3%
CC(=O)Nc1ccc(N2CCOCC2)c(C(=O)Nc2cccc(C)c2)c1 | 53.3% (active)
COc1cc(C(=O)NC(=S)NCc2ccco2)cc(OC)c1OC | 28.5%
CCC1CCCCN1C(=O)Nc1cccc(NC(=O)N2CCCCC2CC)c1 (stereo not drawn) | -10.7%
CCCS(=O)(=O)N1CCCC(C(=O)NCCN2CCCCC2C)C1 (stereo not drawn) | -13.4%
C#CCN1CC(C)/C(=N/O)CC1C (stereo not drawn) | -17%
O=C(CN1CCN(S(=O)(=O)/C=C/c2ccccc2)CC1)NC(=O)NCc1ccco1 | 54% (active)
Cc1cccn2c(=O)c(/C=C3\SC(=S)N(CC(C)C)C3=O)c(NCCCOC(C)C)nc12 | 14.7%
O=C1CC(Sc2ncn[nH]2)C(=O)N1c1ccccc1 (stereo not drawn) | 14.1%
COc1cc(/C=C2/C(=O)ON=C2C)ccc1OCc1ccccc1F | 17.5%
NNC(=O)C1CCCn2c1nc1sc3c(c1c2=O)CCCC3 (stereo not drawn) | 12.4%

SMILES | inhibition
COc1ccc(C2CC(c3ccc(C)cc3)Nc3nc(N)nn32)cc1 (stereo not drawn) | 13.1%
Nc1ccc(Nc2ccccc2)cc1 | 36.6%
CCOC(=O)C(CC)Sc1ncnc2c1nnn2-c1ccc(F)cc1 (stereo not drawn) | 10.5%
CC(=O)c1cnc(SCCN2C(=O)c3ccccc3C2=O)nc1C | 57.8% (active)
C=CCNC(=O)c1ccc(C)c(Br)c1 | 19.1%
O=C1/C(=C\Nc2ccccc2)CCN1c1ncccn1 | 7.1%
C(=N\n1cnnc1)/c1cccnc1 | -5.3%
O=C(N/N=C\c1cccc(Br)c1)c1ccccc1-n1cccc1 | 73.3% (active)
Cc1ccccc1-c1ccc(Nc2ccc(C(=O)N3CCOCC3)cc2)nn1 | 34.2%
O=C(Cn1cc2c(n1)CCCCC2)NCCN1CCOCC1 | -10.3%
CCN1CCCC1CNC(=O)Cn1cnc2ccc(S(=O)(=O)N3CCC(C)CC3)cc2c1=O (stereo not drawn) | -0.8%
COc1ccc(CCNC(=O)CCn2c(=O)oc3ccccc32)cc1OC | 1.4%
Cc1[nH]n(-c2cccc(Cl)c2)c(=O)c1-c1ccc(Cl)cc1 | -13.5%
O=C(Nc1cccc2ncccc12)c1ccc(-c2ccc(Cl)cc2Cl)o1 | -13.7%
CCCNS(=O)(=O)c1ccc(CCC(=O)NCc2cccnc2)cc1 | 22.4%
COC(=O)c1c(NC(=O)c2cccs2)sc2c1CCCC2 | 29.6%
Cc1ccc(C(=O)N(CN2CCCC2=O)c2ccc(F)cc2)cc1 | -14.3%
N=c1n(Cc2ccc(Cl)cc2)c2ccccc2n1CC(O)c1ccco1 (stereo not drawn) | 83.1% (active)
COc1nc(N=C(N)N)nc2c(C)cccc12 | -8.7%
Cc1cc(C)cc(N(CC(=O)N2CC=C(c3ccccc3)CC2)S(=O)(=O)c2c(C)noc2C)c1 | 89.1% (active)
COc1cccc(-c2cnc(OC(C)(C)C)nc2OC(C)(C)C)c1 | 9.2%
Cc1ccc(CNC(=O)COc2ccc(S(=O)(=O)NC(C)C)cc2)cc1 | 38.8%
CC(=O)c1cnn(-c2cc(Oc3ccc(F)cc3)ncn2)c1C | 46.1%
